Assay outcomes as filed in PubChem.
A selection: hits, their analogues and other compounds. The true share with any hit is near 1.5%.
BLM helicase inh: qHTS Assay for Inhibitors of Bloom's syndrome helicase (BLM) | RecQ-like DNA helicase BLM (Homo sapiens), P54132 | recombinant BLM DNA unwinding, fluorescence dequenching | Potency, µM (doses to about 56.1 µM), for inactives: top-dose activity change, negative = inhibition, hits mostly inhibitors | 350,000 compounds, 0.2% hits | AID 2528, 2010;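 further: potency means the concentration at half of the fitted maximal effect; plate controls were vehicle for no effect and no enzyme for full effect; nearly all actives have a fitted effect of over 35% in size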
PI5P4Ka inh: qHTS for Inhibitors of phosphatidylinositol 5-phosphate 4-kinase (PI5P4K); 330,000 compounds, 1.2% hits; PI5P4Kalpha enzyme, ADP-Glo luminescence, 60 min; hits give low values; Phosphatidylinositol 5-phosphate 4-kinase type-2 alpha (Homo sapiens), P48426; max response, %; AID 652105, 2013; active means max response of -50% or lower; inconclusive means between -30% and -50%; inactive means -30% or higher; further: value at the top dose of about 77 µM
Target sequence (P48426 whole entry, looked up): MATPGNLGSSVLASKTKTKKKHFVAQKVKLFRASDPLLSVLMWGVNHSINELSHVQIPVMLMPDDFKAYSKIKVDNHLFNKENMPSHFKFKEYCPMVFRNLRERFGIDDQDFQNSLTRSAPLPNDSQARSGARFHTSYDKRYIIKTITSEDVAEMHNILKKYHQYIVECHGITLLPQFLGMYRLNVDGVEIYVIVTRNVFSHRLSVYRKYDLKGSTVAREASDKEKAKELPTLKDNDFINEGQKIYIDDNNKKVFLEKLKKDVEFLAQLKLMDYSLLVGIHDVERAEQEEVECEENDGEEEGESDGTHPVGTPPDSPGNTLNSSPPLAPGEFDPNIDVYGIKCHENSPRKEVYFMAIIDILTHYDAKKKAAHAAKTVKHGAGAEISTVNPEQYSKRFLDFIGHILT
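PI5P4Kalpha ADP-Glo assay; 5 microM ATP final; 60 min RT reaction; HEPES pH 7.4/EGTA/CHAPS, 5% DMSO; controls lacking substrate or enzyme; luminescent end-point.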
APE1 inh-1: qHTS Assay for Inhibitors of the Human Apurinic/apyrimidinic Endonuclease 1 (APE1). Potency, µM (top dose mostly 65.8 µM), without a hit: at the top dose activity change, negative = inhibition, hits mostly inhibitors. AID 2517, 2012. 350,000 compounds, 0.35% hits. recombinant APE1, TAMRA/BHQ-2 abasic DNA cleavage fluorescence;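 further: potency means the concentration at half of the fitted maximal effect; plate controls were vehicle for no effect and reference inhibitor for full effect; nearly all actives have a fitted effect of over 55% in size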
Target sequence (P27695 whole entry, looked up): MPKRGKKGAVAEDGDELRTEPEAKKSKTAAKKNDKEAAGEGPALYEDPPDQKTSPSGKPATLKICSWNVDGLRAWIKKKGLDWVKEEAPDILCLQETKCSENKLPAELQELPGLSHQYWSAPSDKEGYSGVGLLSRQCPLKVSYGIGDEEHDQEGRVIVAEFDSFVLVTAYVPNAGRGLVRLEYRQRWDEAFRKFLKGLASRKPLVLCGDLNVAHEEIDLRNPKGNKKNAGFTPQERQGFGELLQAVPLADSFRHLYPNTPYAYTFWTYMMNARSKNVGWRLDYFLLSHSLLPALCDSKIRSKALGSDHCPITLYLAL
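Measures dequenching upon AP-site incision of a 5'-TAMRA/3'-BHQ-2 THF-containing duplex, 50 nM; human APE1 0.75 nM after 15 min room-temperature exposure to compound; kinetic three-point read at one-minute spacing.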
GCN5L2 inh: qHTS Assay for Inhibitors of GCN5L2; GCN5L2 HAT assay, ThioGlo1 CoA-SH fluorescence; Potency, µM (top dose mostly 58.9 µM), without a hit: at the highest dose activity change, negative = inhibition, most hits filed as inhibitors; 390,000 compounds, 0.21% hits; AID 504327, 2011; further: potency means the concentration at half of the fitted maximal effect
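GCN5L2 (20 nM) in 50mM HEPES pH 7.5, 0.1mM EDTA, 0.01% Tween-20 preincubated 15 min with compounds at room temperature. Reaction started with H3(1-25) 75uM, acetyl-CoA 70uM, ThioGlo1 50uM; CoA-thiol fluorescence (Ex340/Em540) read at 0 and 20 min.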
FEN1 inh: qHTS Assay for the Inhibitors of Human Flap endonuclease 1 (FEN1) | P39748 | Recombinant FEN1 flap cleavage, fluorescence, 15 min | Potency, µM (top dose mostly 114 µM), inactives show at the highest dose activity change, negative = inhibition, usual class: inhibitors | 390,000 compounds, 0.35% hits; further: potency means the concentration at half of the fitted maximal effect; nearly all actives have a fitted effect of over 65% in size
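Potency values derive from four-parameter Hill fits of normalized qHTS data. The reaction used 10 nM FEN1 preincubated 15 min at room temperature with compound, then 50 nM DNA substrate, read at 0 and 15 min.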
RECQ1 inh: qHTS Assay for Inhibitors of RecQ-Like Dna Helicase 1 (RECQ1) | ATP-dependent DNA helicase Q1 (Homo sapiens), P46063 | RECQ1 DNA unwinding, red fluorescence kinetic read | Potency, µM (titrated, usually from 57.3 µM), inactives show top-dose activity, negative = inhibition, most hits filed as inhibitors | 240,000 compounds, 0.54% hits | AID 2549, 2010;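 further: potency means the concentration at half of the fitted maximal effect; plate controls were vehicle for no effect and no enzyme for full effect; nearly all actives have a fitted effect of over 30% in size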
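RECQ1T1 50 nM; forked duplex (20 bp + 30-nt ss tails) 200 nM, ATP 2 mM final; pH 8.0, 2 mM MgCl2, 2.5 ug/ml poly(dI-dC); 15 min compound preincubation; discontinuous kinetic read over 2 h at RT.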
APE1 dye cs: Counterscreen for APE1 Inhibitors: Fluorescent Dye Displacement Assay | shares compounds with APE1 inh-1 | DNA fluorescent dye displacement counterscreen, fluorescence | Potency, µM (titrated, usually from 28.5 µM), for inactives: at the top dose activity change, negative = inhibition, actives largely listed as inhibitors | 480 compounds, 7% hits | AID 2564, 2010;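 further: loss of thiazole orange fluorescence as the dye is displaced from duplex DNA; potency means the concentration at half of the fitted maximal effect; 0% = ThO with dsDNA and no compound and -100% = ThO without dsDNA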
EndoIV counter: Counterscreen for APE1 Inhibitors: qHTS Assay for Inhibitors of Endonuclease IV; shares compounds with APE1 inh-1; E. coli Endo IV, fluorogenic AP-site DNA cleavage; Potency, µM (top dose mostly 27.1 µM), for inactives: top-dose activity change, negative = inhibition, actives largely listed as inhibitors; 560 compounds, 4% hits;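 further: potency means the concentration at half of the fitted maximal effect; plate controls were uninhibited enzyme wells for no effect and no enzyme buffer wells for full effect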
APE1 inh-2: Confirmation qHTS Assay for Inhibitors of the Human Apurinic/apyrimidinic Endonuclease 1 (APE1); Potency, µM (series often up to 57.1 µM), for inactives: top-dose activity change, negative = inhibition, actives largely listed as inhibitors; shares compounds with APE1 inh-1; purified APE1, fluorogenic abasic-site DNA cleavage; 750 compounds, 44% hits; AID 2572, 2010; further: potency means the concentration at half of the fitted maximal effect; nearly all actives have a fitted effect of over 30% in size
APE1 FP inh: qHTS FP-Based Assay for Inhibitors of the Human Apurinic/apyrimidinic Endonuclease 1 (APE1); shares compounds with APE1 inh-1; APE1 binding to TAMRA-labelled double-stranded DNA, fluorescence polarization displacement; Potency, µM (titrated, usually from 28.5 µM), for the others: top-dose activity, negative = inhibition, usual class: inhibitors; 480 compounds, 7% hits; AID 2573, 2010; further: potency means the concentration at half of the fitted maximal effect
* = called active by the depositor; [ ] = dose if it differs, or a comment. Unless noted, the call rests on the fitted dose curve; in most records, active means well fitted curve in the direction sought with a large enough effect; inconclusive means small, poorly fitted or top-dose-only effect, or another doubt; inactive means no such curve, though single readings can be large; an effect the other way counts as inactive or inconclusive. Unless noted, on the % scale 0 is the no-effect control and ±100 the full control effect.

O=C(OC1Cc2c(O)cc(O)cc2OC1c1cc(O)c(O)c(O)c1-c1c(C2Oc3cc(O)cc(O)c3CC2O)cc(O)c(O)c1O)c1cc(O)c(O)c(O)c1 (stereo not drawn) was read as BLM helicase inh 6.31µM*, APE1 inh-1 0.1µM*, GCN5L2 inh 15.8µM*, RECQ1 inh 2.51µM*, EndoIV counter -19.7%[57.1 µM] and APE1 inh-2 0.178µM*.
Screening COc1ccc2c(c1)c(=O)oc1cc(OCC(=O)NC3CCCCC3)ccc12 returned BLM helicase inh -14.1%, APE1 inh-1 11.2µM*, GCN5L2 inh -16.5%, FEN1 inh -3.2%, RECQ1 inh -13.4%, APE1 dye cs -10.6%, EndoIV counter -2.1%, APE1 inh-2 5.62µM* and APE1 FP inh -29.5%.
Screening C=C(C)C(=O)OCCOC(=O)C(=C)C returned BLM helicase inh 2.4%, APE1 inh-1 -1.8%, GCN5L2 inh 44.2% and RECQ1 inh -8.7%.
For O=C(Nc1nccs1)[C@@H]1CC=C[C@@H]2CCN(Cc3ccc(Cl)c(Cl)c3)C(=O)[C@@H]21 the results were FEN1 inh -26.4%.
For NC(=O)c1oc2ccccc2c1NC(=O)c1nc2ccccc2s1 the results were BLM helicase inh -12.6%, PI5P4Ka inh -7.0, APE1 inh-1 -1.6%, GCN5L2 inh -5.1%, FEN1 inh 6.3%, RECQ1 inh -2.4% and APE1 inh-2 inconclusive.
For CC(C)(C)NC(=O)c1cc(F)c(F)cc1Cl the results were BLM helicase inh -14.4%, PI5P4Ka inh 3.1, APE1 inh-1 7.08µM*, GCN5L2 inh -1.3%, FEN1 inh 3.8%, RECQ1 inh inactive, APE1 dye cs -8.3%, EndoIV counter 3.6%, APE1 inh-2 inconclusive and APE1 FP inh -6.4%.
For CN1CCN(c2ncncc2-c2ccc(N(C)C)cc2)CC1 the results were BLM helicase inh -2.5%, APE1 inh-1 -2.6%, GCN5L2 inh -6.1% and RECQ1 inh 1.0%.
`OCC1OC([S-])[C@H](O)C(O)C1O.[Au+]` (stereo partly drawn) gave BLM helicase inh inconclusive, GCN5L2 inh 11.2µM*, RECQ1 inh -4.0%, EndoIV counter 11.0%[57.1 µM] and APE1 inh-2 12.6µM*.
For O=c1ccn(CCc2c[nH]c3ccccc23)c2c1CCCC2 the results were BLM helicase inh 7.9%, PI5P4Ka inh -5.6, APE1 inh-1 0.0794µM*, GCN5L2 inh 7.7%, FEN1 inh 4.2%, RECQ1 inh -2.2%, APE1 dye cs -5.4%, EndoIV counter -4.7%, APE1 inh-2 -7.0%[24.4 µM] and APE1 FP inh 4.3%.
COc1ccc(C(=O)C2C(=O)C(=O)N(Cc3ccco3)C2c2cccs2)cc1 (stereo not drawn) was read as FEN1 inh -25.0%.
`O=C(COC(=O)c1ccccc1OCc1cccc(Br)c1)Nc1ccc(Br)cc1` gave FEN1 inh -17.4%.
For O=C(O)c1ccc(N2C(=O)c3cccc4cccc(c34)C2=O)cc1 the results were BLM helicase inh -0.9%, PI5P4Ka inh -8.5, APE1 inh-1 -1.3%, GCN5L2 inh -4.1% and FEN1 inh -2.1%.
O=c1c(OC2OC(CO)C(O)C(O)C2OC2OC(CO)C(O)C(O)C2O)c(-c2ccc(O)cc2)oc2cc(O)cc(O)c12 (stereo not drawn) was read as BLM helicase inh -19.5%, PI5P4Ka inh -21.0, APE1 inh-1 8.91µM*, GCN5L2 inh inconclusive, FEN1 inh inconclusive, RECQ1 inh 10µM*, APE1 dye cs 1.1%, EndoIV counter 12.0%, APE1 inh-2 inconclusive and APE1 FP inh -41.9%.
`COc1cc(/C=C2/C(C)=C(C#N)c3nc(N)c(C#N)c(C)c32)ccc1OCC(=O)O` gave BLM helicase inh -8.3%, PI5P4Ka inh -15.2, APE1 inh-1 inconclusive, GCN5L2 inh 0.4%, FEN1 inh inconclusive and RECQ1 inh inconclusive.
Cc1ccc(NC(=O)CN2C(=O)S/C(=C\c3cccn3-c3cccc(C(=O)O)c3)C2=O)c(C)c1 was read as BLM helicase inh inconclusive, PI5P4Ka inh inconclusive, APE1 inh-1 8.91µM*, GCN5L2 inh -14.0%, FEN1 inh inconclusive, RECQ1 inh -25.7%, APE1 dye cs 207.0%, EndoIV counter inconclusive, APE1 inh-2 12.6µM* and APE1 FP inh 15.8µM*.
CC[C@H](C)[C@H](NC(=O)[C@H](C)NC(=O)CNC(=O)[C@H](CCCCN)NC(=O)[C@H](CC(N)=O)NC(=O)[C@H](CO)NC(=O)CN)C(=O)N[C@H](C(=O)NCC(=O)N[C@@H](CC(C)C)C(=O)N[C@@H](CCSC)C(=O)O)[C@@H](C)CC was read as BLM helicase inh -3.1%, APE1 inh-1 1.6%, GCN5L2 inh 8.4% and RECQ1 inh 6.7%.
Screening Cc1[nH]n(-c2ccccc2)c(=O)c1C=Nc1cnc2ccccc2c1 returned BLM helicase inh -6.1%, PI5P4Ka inh -1.2, APE1 inh-1 -6.3%, GCN5L2 inh -2.6%, FEN1 inh 16.6% and RECQ1 inh -16.3%.
Screening C=CCNC(=S)Nc1ccc2nsnc2c1 returned BLM helicase inh -5.6%, PI5P4Ka inh 10.5, APE1 inh-1 -2.7%, GCN5L2 inh 3.7%, FEN1 inh 0.5% and RECQ1 inh 2.9%.
